# Assays:
# Assay in all cases: PBM; 200 nM protein, PBS
# Settings in all cases: dsDNA, one strand shown
# [1] = molecular target: HESX1 (Homo sapiens, UniProt Q9UBX0 95-180, R165K)
# [2] = molecular target: HOXB4 (Homo sapiens, UniProt P17483 148-234)
# [3] = molecular target: SHOX (Homo sapiens, UniProt O15266 103-189)
# [4] = molecular target: HESX1 (Homo sapiens, UniProt Q9UBX0 95-180)
# [5] = molecular target: HOXA4 (Homo sapiens, UniProt Q00056 201-287, R217L)
# [6] = molecular target: HOXB4 (Homo sapiens, UniProt P17483 148-234, V174I)
# HOXB4 (Homo sapiens, UniProt P17483 148-234, V174I), sequence (P17483 148-234 V174I): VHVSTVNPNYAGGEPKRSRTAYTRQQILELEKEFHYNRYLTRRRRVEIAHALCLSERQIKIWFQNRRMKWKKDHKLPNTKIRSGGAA
# [7] = molecular target: MSX2 (Homo sapiens, UniProt P35548 130-214, R199I)
# MSX2 (Homo sapiens, UniProt P35548 130-214, R199I), sequence (P35548 130-214 R199I): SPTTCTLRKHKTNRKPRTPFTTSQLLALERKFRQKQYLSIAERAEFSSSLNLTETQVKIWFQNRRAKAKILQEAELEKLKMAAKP
# [8] = molecular target: ALX3 (Homo sapiens, UniProt O95076 139-225, N203Q)
# ALX3 (Homo sapiens, UniProt O95076 139-225, N203Q), sequence (O95076 139-225 N203Q): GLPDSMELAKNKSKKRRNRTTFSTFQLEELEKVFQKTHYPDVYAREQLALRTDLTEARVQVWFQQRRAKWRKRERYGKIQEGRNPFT
# [9] = molecular target: SHOX (Homo sapiens, UniProt O15266 103-189, R173C)
# SHOX (Homo sapiens, UniProt O15266 103-189, R173C), sequence (O15266 103-189 R173C): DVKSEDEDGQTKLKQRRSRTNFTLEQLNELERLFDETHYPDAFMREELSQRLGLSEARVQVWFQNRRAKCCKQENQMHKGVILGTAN
# [10] = molecular target: ALX3 (Homo sapiens, UniProt O95076 139-225)
# ALX3 (Homo sapiens, UniProt O95076 139-225), sequence (O95076 139-225): as the sequence (O95076 139-225 N203Q) above, with Q65N counted along it
# [11] = molecular target: PROP1 (Homo sapiens, UniProt O75360 56-141)
# PROP1 (Homo sapiens, UniProt O75360 56-141), sequence (O75360 56-141): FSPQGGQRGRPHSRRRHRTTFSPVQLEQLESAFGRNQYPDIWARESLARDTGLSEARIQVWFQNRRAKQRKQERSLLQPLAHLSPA
# [12] = molecular target: HESX1 (Homo sapiens, UniProt Q9UBX0 95-180, R109Q)
# HESX1 (Homo sapiens, UniProt Q9UBX0 95-180, R109Q), sequence (Q9UBX0 95-180 R109Q): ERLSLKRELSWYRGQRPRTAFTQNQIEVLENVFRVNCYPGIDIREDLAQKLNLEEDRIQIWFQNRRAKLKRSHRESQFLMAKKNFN
# [13] = molecular target: PROP1 (Homo sapiens, UniProt O75360 56-141, R99H)
# PROP1 (Homo sapiens, UniProt O75360 56-141, R99H), sequence (O75360 56-141 R99H): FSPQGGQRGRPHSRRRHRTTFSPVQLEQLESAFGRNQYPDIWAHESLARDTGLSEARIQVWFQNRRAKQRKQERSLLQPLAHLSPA
# [14] = molecular target: ALX3 (Homo sapiens, UniProt O95076 139-225, L168Q)
# ALX3 (Homo sapiens, UniProt O95076 139-225, L168Q), sequence (O95076 139-225 L168Q): as the sequence (O95076 139-225 N203Q) above, with L30Q, Q65N counted along it
# [15] = molecular target: HESX1 (Homo sapiens, UniProt Q9UBX0 95-180, P111T)
# HESX1 (Homo sapiens, UniProt Q9UBX0 95-180, P111T), sequence (Q9UBX0 95-180 P111T): as the sequence (Q9UBX0 95-180 R109Q) above, with Q15R, P17T counted along it
# [16] = molecular target: ALX3 (Homo sapiens, UniProt O95076 139-225, L168V)
# ALX3 (Homo sapiens, UniProt O95076 139-225, L168V), sequence (O95076 139-225 L168V): as the sequence (O95076 139-225 N203Q) above, with L30V, Q65N counted along it
# [17] = molecular target: PROP1 (Homo sapiens, UniProt O75360 56-141, F88S)
# PROP1 (Homo sapiens, UniProt O75360 56-141, F88S), sequence (O75360 56-141 F88S): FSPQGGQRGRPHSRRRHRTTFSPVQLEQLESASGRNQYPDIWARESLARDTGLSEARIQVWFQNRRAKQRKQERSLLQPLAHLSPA
# [18] = molecular target: MSX2 (Homo sapiens, UniProt P35548 130-214, F161Y)
# MSX2 (Homo sapiens, UniProt P35548 130-214, F161Y), sequence (P35548 130-214 F161Y): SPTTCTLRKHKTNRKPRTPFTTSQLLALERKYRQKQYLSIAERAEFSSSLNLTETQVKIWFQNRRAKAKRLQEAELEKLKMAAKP
# [19] = molecular target: HESX1 (Homo sapiens, UniProt Q9UBX0 95-180, F115L)
# HESX1 (Homo sapiens, UniProt Q9UBX0 95-180, F115L), sequence (Q9UBX0 95-180 F115L): as the sequence (Q9UBX0 95-180 R109Q) above, with Q15R, F21L counted along it
# [20] = molecular target: ALX3 (Homo sapiens, UniProt O95076 139-225, N203S)
# ALX3 (Homo sapiens, UniProt O95076 139-225, N203S), sequence (O95076 139-225 N203S): as the sequence (O95076 139-225 N203Q) above, with Q65S counted along it
# HESX1 (Homo sapiens, UniProt Q9UBX0 95-180), sequence (Q9UBX0 95-180): as the sequence (Q9UBX0 95-180 R109Q) above, with Q15R counted along it
# HESX1 (Homo sapiens, UniProt Q9UBX0 95-180, R165K), sequence (Q9UBX0 95-180 R165K): as the sequence (Q9UBX0 95-180 R109Q) above, with Q15R, R71K counted along it
# SHOX (Homo sapiens, UniProt O15266 103-189), sequence (O15266 103-189): as the sequence (O15266 103-189 R173C) above, with C71R counted along it
# HOXA4, sequence (Q00056 201-287 R217L): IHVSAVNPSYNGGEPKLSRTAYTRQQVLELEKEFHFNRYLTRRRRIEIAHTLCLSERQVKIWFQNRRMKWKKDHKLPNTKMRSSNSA
# HOXB4 (Homo sapiens, UniProt P17483 148-234), sequence (P17483 148-234): as the sequence (P17483 148-234 V174I) above, with I27V counted along it
sequence,measurement,setting,value
CTAATTAC,binding signal,[1],"13.2 upbm affinity estimate (log intensity, higher = more binding, comparable within an allelic series)"
same,binding signal,[2],"13.6 upbm affinity estimate (log intensity, higher = more binding, comparable within an allelic series)"
same,binding signal,[3],"12.8 upbm affinity estimate (log intensity, higher = more binding, comparable within an allelic series)"
same,binding signal,[4],"13.2 upbm affinity estimate (log intensity, higher = more binding, comparable within an allelic series)"
same,binding signal,[5],"12.7 upbm affinity estimate (log intensity, higher = more binding, comparable within an allelic series)"
same,binding signal,[6],"14.4 upbm affinity estimate (log intensity, higher = more binding, comparable within an allelic series)"
same,binding signal,[7],"13.2 upbm affinity estimate (log intensity, higher = more binding, comparable within an allelic series)"
same,binding signal,[8],"8.37 upbm affinity estimate (log intensity, higher = more binding, comparable within an allelic series)"
same,binding signal,[9],"10.1 upbm affinity estimate (log intensity, higher = more binding, comparable within an allelic series)"
same,binding signal,[10],"12.9 upbm affinity estimate (log intensity, higher = more binding, comparable within an allelic series)"
same,binding signal,[11],"12 upbm affinity estimate (log intensity, higher = more binding, comparable within an allelic series)"
same,binding signal,[12],"9.51 upbm affinity estimate (log intensity, higher = more binding, comparable within an allelic series)"
same,binding signal,[13],"12 upbm affinity estimate (log intensity, higher = more binding, comparable within an allelic series)"
same,binding signal,[14],"11 upbm affinity estimate (log intensity, higher = more binding, comparable within an allelic series)"
same,binding signal,[15],"11.8 upbm affinity estimate (log intensity, higher = more binding, comparable within an allelic series)"
same,binding signal,[16],"10.5 upbm affinity estimate (log intensity, higher = more binding, comparable within an allelic series)"
same,binding signal,[17],"7.85 upbm affinity estimate (log intensity, higher = more binding, comparable within an allelic series)"
same,binding signal,[18],"13.8 upbm affinity estimate (log intensity, higher = more binding, comparable within an allelic series)"
same,binding signal,[19],"7.95 upbm affinity estimate (log intensity, higher = more binding, comparable within an allelic series)"
same,binding signal,[20],"8.5 upbm affinity estimate (log intensity, higher = more binding, comparable within an allelic series)"
CCCCGGCG,binding signal,[1],"6.58 upbm affinity estimate (log intensity, higher = more binding, comparable within an allelic series)"
same,binding signal,[3],"6.85 upbm affinity estimate (log intensity, higher = more binding, comparable within an allelic series)"
same,binding signal,[4],"6.57 upbm affinity estimate (log intensity, higher = more binding, comparable within an allelic series)"
same,binding signal,[5],"9.73 upbm affinity estimate (log intensity, higher = more binding, comparable within an allelic series)"
same,binding signal,[8],"7.82 upbm affinity estimate (log intensity, higher = more binding, comparable within an allelic series)"
same,binding signal,[9],"7.05 upbm affinity estimate (log intensity, higher = more binding, comparable within an allelic series)"
same,binding signal,[10],"7.76 upbm affinity estimate (log intensity, higher = more binding, comparable within an allelic series)"
same,binding signal,[12],"6.61 upbm affinity estimate (log intensity, higher = more binding, comparable within an allelic series)"
same,binding signal,[14],"7.73 upbm affinity estimate (log intensity, higher = more binding, comparable within an allelic series)"
same,binding signal,[15],"6.61 upbm affinity estimate (log intensity, higher = more binding, comparable within an allelic series)"
same,binding signal,[16],"7.68 upbm affinity estimate (log intensity, higher = more binding, comparable within an allelic series)"
same,binding signal,[19],"6.51 upbm affinity estimate (log intensity, higher = more binding, comparable within an allelic series)"
same,binding signal,[20],"7.81 upbm affinity estimate (log intensity, higher = more binding, comparable within an allelic series)"

# Source: article PMC11006913
